In PubChem BioAssay (Tox21):
Records with an inconclusive call do not appear. Active and inactive are the calls of the source. Unless noted, calls follow the shape of the dose curve; as a rule, active = well fitted curve in the direction sought with a large enough effect in the repeat runs; inconclusive = weak or mixed curves; inactive = no such curve, though single readings can be large; an effect the other way counts as inactive or inconclusive.

Tests used:
[1] = target: Nuclear receptor subfamily 1 group I member 3 (Homo sapiens) (UniProt Q14994); test: qHTS assay to identify small molecule agonists of the constitutive androstane receptor (CAR) signaling pathway (AID 1224839);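 also: HepG2 cells stably carrying human CAR and a CYP2B6 luciferase reporter; series mostly up to about 92 µM; nearly all actives have a fitted effect of over 15% in size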
Procedure, shortened: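 HepG2 cells stably co-transfected with hCAR and a CYP2B6-2.2kb luciferase reporter; compounds at 15 concentrations with 0.75 uM PK11195 present. After 24 hr at 37 C, luciferase read by ONE-Glo luminescence.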

[2] = qHTS assay to identify small molecule antagonists of the estrogen related receptor signaling pathway with the pleiotropic PPARgamma coactivator (PGC) from Tox21 10K library - cell viability counter screen (AID 1224840; active = well fitted cell-killing curve with a large enough effect in the repeat runs, not every such curve was filed as active; also: nearly all actives have a fitted effect of over 40% in size)
Procedure, shortened: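 PGC/ERR cells were seeded at 2,000 cells/well and left 6 hours at 37 C/5% CO2 before pin-tool addition of compounds in DMSO. After 17.5 hours at 37 C, CellTiter-Fluor was added and fluorescence read 30 minutes later.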

[3] = qHTS assay to identify small molecule agonists of the hypoxia (HIF-1) signaling pathway - cell viability counter screen (AID 1224844; calls by dose curve; also: nearly all actives have a fitted effect of over 50% in size)
Procedure, shortened: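 HRE-bla ME-180 cells in medium with 0.5% dialyzed FBS were preincubated 5 hrs at 37C, exposed to compounds for 17 hrs, then viability was read as CellTiter-Glo luminescence after 30 min at room temperature, in the reporter wells.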

[4] = qHTS assay to identify small molecule agonists of H2AX (AID 1224845; active = well fitted activation curve with a large enough effect in the signal ratio in the repeat runs, not every such curve was filed as active; the % refers to the signal ratio)
Procedure, shortened: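 Wild-type CHO-K1 cells plated overnight, then exposed 3 hr at 37C to compounds at 15 concentrations (0.76% DMSO). Lysed, then HTRF anti-pH2AX(S139)-cryptate/anti-H2AX-d2 detection after 24 hr at room temperature; emissions 665 and 620 nm.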

[5] = qHTS assay to identify small molecule agonists of the hypoxia (HIF-1) signaling pathway (AID 1224846; active = well fitted activation curve with a large enough effect in the signal ratio in the repeat runs, not every such curve was filed as active; the % refers to the signal ratio)
Procedure, shortened: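 HRE-bla ME-180 cells (beta-lactamase reporter under hypoxia response element) were plated at 2,000 cells/well in medium with 0.5% dialyzed FBS, rested 5 hrs, then given compounds in DMSO for 17 hrs at 37C, 5% CO2. Reporter induction was read with CCF4-AM FRET substrate.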

[6] = qHTS assay to identify small molecule agonists of H2AX - cell viability counter screen (AID 1224847; calls by dose curve; also: top concentration of the series differs between compounds; nearly all actives have a fitted effect of over 30% in size)
Procedure, shortened: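 CHO-K1 cells plated overnight at 37C, then exposed 3 h at 37C to compounds at 15 concentrations (0.76% DMSO final). Viability by CellTiter-Glo luminescence after 30 min at room temperature.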

[7] = qHTS RealTime-Glo MT Cell Viability Assay in HepG2 cells - 24 hour (AID 1224867); also: nearly all actives have a fitted effect of over 50% in size
Procedure, shortened: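 HepG2 cells (600/well) were dispensed with RealTime-Glo reagents, incubated 5 h at 37 °C, then treated with compounds in DMSO for up to 40 h. Nonlytic NanoLuc luminescence reflecting viable cells was read at each stated time point.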

[8] = qHTS RealTime-Glo MT Cell Viability Assay in HEK293 cells - 32 hour (AID 1224868); also: top concentration of the series differs between compounds; nearly all actives have a fitted effect of over 50% in size
Procedure, shortened: (§1)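 HEK293 cells seeded with NanoLuc/prosubstrate reagent, rested 5 h at 37 C, then dosed and kept at 37 C up to 40 h. Nonlytic real-time luminescence from viable cells read at 0, 8, 16, 24, 32 and 40 h.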

[9] = A CellTox Green Cytotoxicity Assay to monitor cytotoxicity in HEK293 cells - 0 hour (AID 1224869); also: nearly all actives have a fitted effect of over 50% in size
Procedure, shortened: (§2)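 HEK293 cells premixed with CellTox Green dye were seeded at 600 cells/well and left 5 h at 37 C/5% CO2 before pin transfer of 23 nL compound in DMSO. Fluorescence from dye bound to dead-cell DNA was read during 40 h treatment.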

[10] = qHTS RealTime-Glo MT Cell Viability Assay in HepG2 cells - 40 hour (AID 1224870); also: nearly all actives have a fitted effect of over 50% in size
Procedure, shortened: (§3)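 HepG2 cells mixed with RealTime-Glo MT reagents (NanoLuc plus cell-permeant prosubstrate) were seeded at 600 cells/well, incubated 5 h at 37 C/5% CO2, then pinned with compounds in DMSO; nonlytic luminescence tracked viability during 40 h treatment.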

[11] = A CellTox Green Cytotoxicity Assay to monitor cytotoxicity in HEK293 cells - 40 hour (AID 1224871); also: nearly all actives have a fitted effect of over 45% in size; also: potency is read from the fitted curve at half-maximal effect
Procedure, shortened: as §2

[12] = qHTS RealTime-Glo MT Cell Viability Assay in HEK293 cells - 16 hour (AID 1224872)
Procedure, shortened: as §1

[13] = qHTS RealTime-Glo MT Cell Viability Assay in HepG2 cells - 8 hour (AID 1224873); also: nearly all actives have a fitted effect of over 55% in size
Procedure, shortened: as §3

[14] = qHTS RealTime-Glo MT Cell Viability Assay in HEK293 cells - 40 hour (AID 1224874); settings: RealTime-Glo luminescence; max response: active compounds read low; also: nearly all actives have a fitted effect of over 50% in size
Procedure, shortened: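 HEK293 cells mixed with RealTime-Glo reagents (NanoLuc plus cell-permeant prosubstrate) at 600 cells/well, preincubated 5 h at 37 C/5% CO2, then given 23 nL compound in DMSO. Nonlytic luminescence from viable cells was read at 0, 8, 16, 24, 32 and 40 h.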

[15] = A CellTox Green Cytotoxicity Assay to monitor cytotoxicity in HEK293 cells - 24 hour (AID 1224875); also: series mostly up to about 77 µM; nearly all actives have a fitted effect of over 45% in size
Procedure, shortened: as §2

[16] = target: Thyrotropin receptor (Homo sapiens) (UniProt P16473); test: qHTS assay to identify small molecule agonists of the thyroid stimulating hormone receptor (TSHR) signaling pathway (AID 1224843; calls by dose curve; also: nearly all actives have a fitted effect of over 45% in size)
Procedure, shortened: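 Cell line HEK293 with TSHR; density 800/well. Exposure 30 min RT. Readout HTRF cAMP (cAMP-d2/anti-cAMP-cryptate), 1 h RT before reading.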
% is scaled to controls: 0 for no effect and ±100 for the full control effect.

Thyrotropin receptor (Homo sapiens), sequence (P16473 whole entry, looked up): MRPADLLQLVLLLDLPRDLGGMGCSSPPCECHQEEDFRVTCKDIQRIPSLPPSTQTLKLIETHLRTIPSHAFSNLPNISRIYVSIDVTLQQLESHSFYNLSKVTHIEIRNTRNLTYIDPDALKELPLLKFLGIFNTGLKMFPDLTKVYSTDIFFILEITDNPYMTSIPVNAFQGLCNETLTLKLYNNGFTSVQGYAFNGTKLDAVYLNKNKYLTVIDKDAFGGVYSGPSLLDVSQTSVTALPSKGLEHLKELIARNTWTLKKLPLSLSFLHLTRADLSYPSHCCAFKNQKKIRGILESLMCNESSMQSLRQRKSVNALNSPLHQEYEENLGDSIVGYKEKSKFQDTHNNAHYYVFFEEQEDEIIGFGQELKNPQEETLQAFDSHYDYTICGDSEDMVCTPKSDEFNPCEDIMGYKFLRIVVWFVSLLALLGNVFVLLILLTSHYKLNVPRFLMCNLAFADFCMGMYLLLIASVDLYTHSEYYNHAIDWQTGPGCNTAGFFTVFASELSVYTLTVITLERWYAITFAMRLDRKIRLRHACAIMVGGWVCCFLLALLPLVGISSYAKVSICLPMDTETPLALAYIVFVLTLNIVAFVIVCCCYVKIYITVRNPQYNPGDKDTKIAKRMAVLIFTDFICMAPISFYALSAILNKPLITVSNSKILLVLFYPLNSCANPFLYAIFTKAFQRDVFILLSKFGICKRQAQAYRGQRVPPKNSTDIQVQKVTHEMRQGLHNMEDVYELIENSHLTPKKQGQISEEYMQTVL
Nuclear receptor subfamily 1 group I member 3 (Homo sapiens), sequence (Q14994 whole entry, looked up): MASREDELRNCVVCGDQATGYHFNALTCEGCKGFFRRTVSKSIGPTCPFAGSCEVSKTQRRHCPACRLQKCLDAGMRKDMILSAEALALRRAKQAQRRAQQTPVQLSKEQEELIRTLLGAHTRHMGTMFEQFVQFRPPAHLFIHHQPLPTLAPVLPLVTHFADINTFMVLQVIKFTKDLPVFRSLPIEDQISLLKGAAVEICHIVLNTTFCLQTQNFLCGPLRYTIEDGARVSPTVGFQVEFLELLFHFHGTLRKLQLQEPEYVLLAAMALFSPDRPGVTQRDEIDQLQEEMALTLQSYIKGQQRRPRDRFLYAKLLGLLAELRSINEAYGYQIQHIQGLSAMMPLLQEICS

O=C1OCCO1
active: Potency [11] 291 nM
inactive: Potency [1] | outcome [2] | outcome [3] | outcome [4] | outcome [5] | outcome [6] | outcome [7] | Potency [8] | Potency [9] | outcome [10] | Potency [12] | outcome [13] | max response [14] 1.36% | Potency [15]

N#Cc1cscn1
inactive: Potency [1] | outcome [2] | outcome [3] | outcome [4] | outcome [5] | outcome [6] | outcome [7] | Potency [8] | Potency [9] | outcome [10] | Potency [11] | Potency [12] | outcome [13] | max response [14] 9.48%

Nc1nnnn1-c1ccccc1
inactive: Potency [1] | outcome [2] | outcome [3] | outcome [4] | outcome [5] | outcome [6] | outcome [7] | Potency [8] | Potency [9] | outcome [10] | Potency [11] | Potency [12] | outcome [13] | max response [14] 0.0553% | Potency [15]

CC1(C)CC(OC(=O)CCCCCCCCC(=O)OC2CC(C)(C)NC(C)(C)C2)CC(C)(C)N1
inactive: activation [1] -1.81% [at 19 µM] | viability change, negative = cytotoxic [2] -0.192% [at 19 µM] | activation [16] -8.72% [at 19 µM] | activation (H2AX phosphorylation) [4] 0.0652% [at 31.6 µM] | activation [5] -0.0727% [at 15.8 µM] | activity change, negative = cytotoxicity [7] 2.8% [at 15.8 µM] | activity change, negative = cytotoxic [8] 12.2% [at 15.8 µM] | cytotoxicity [9] -1.08% [at 15.8 µM] | activity change, negative = cytotoxic [10] 6.12% [at 15.8 µM] | cytotoxicity increase [11] -6.42% [at 15.8 µM] | activity change, negative = cytotoxicity [12] 3.79% [at 15.8 µM] | max response [14] 17% | activity change [15] -4.42% [at 15.8 µM, active compounds read high]

O=C[O][Al]([O]C=O)[O]C=O
inactive: Potency [1] | outcome [2] | outcome [16] | outcome [3] | outcome [5] | outcome [6] | outcome [7] | Potency [8] | Potency [9] | outcome [10] | Potency [11] | Potency [12] | outcome [13] | max response [14] 5.61% | Potency [15]

CCC[C@@H]1C[C@@H](C(=O)N[C@@H]([C@H]2O[C@H](SC)[C@H](O)[C@@H](O)[C@H]2O)[C@@H](C)O)N(C)C1
inactive: Potency [1] | outcome [2] | outcome [16] | outcome [3] | outcome [4] | outcome [7] | Potency [8] | Potency [9] | outcome [10] | Potency [11] | Potency [12] | max response [14] 0.684% | Potency [15]

CN(C)CCOC(=O)C(c1ccccc1)C1(O)CCCC1 (stereo not drawn)
inactive: Potency [1] | outcome [2] | outcome [16] | outcome [3] | outcome [4] | outcome [6] | outcome [7] | Potency [9] | Potency [11] | Potency [12] | outcome [13] | max response [14] -2.33% | Potency [15]

C=C(C)c1cccc(C(C)(C)N=C=O)c1
inactive: Potency [1] | outcome [2] | outcome [3] | outcome [4] | outcome [5] | outcome [6] | outcome [7] | Potency [8] | Potency [9] | outcome [10] | Potency [11] | Potency [12] | outcome [13] | max response [14] 3.52% | Potency [15]
